Reference: PubChem BioAssay (NCI)
The panel holds about 79,000 compounds, 15% with a hit somewhere; the sample as a whole holds those more often. Calls of active or inactive are those of the source. Rule as the data show it: active = growth inhibition above about 70%; inactive = the rest.

Key:
[1] = NCI Yeast Anticancer Drug Screen. Data for the rad52 strain (AID 147);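 also: 0% = growth of vehicle-treated control cultures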; conditions: S. cerevisiae rad52 mutant growth inhibition, stronger effect = higher value
Summary of the method: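 Genetically altered yeast (DNA damage repair defect) treated with compound; inhibition calculated relative to vehicle.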

[2] = NCI Yeast Anticancer Drug Screen. Data for the wt1 strain (AID 149);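 also: 0% = growth of vehicle-treated wt1 cultures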; conditions: S. cerevisiae wt1 strain (SPY 50644) growth inhibition, stronger effect = higher value
Summary of the method: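 Vehicle-normalised growth inhibition; strain wt1; compound exposure.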

[3] = NCI Yeast Anticancer Drug Screen. Data for the rad50EPP+ strain (AID 151);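 also: 0% = growth of vehicle-treated control cultures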; conditions: S. cerevisiae rad50 mutant strain, stronger effect = higher value
Summary of the method: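 Strain rad50EPP+; compound exposure; % growth inhibition vs vehicle.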

[4] = NCI Yeast Anticancer Drug Screen. Data for the rad50 strain (AID 155);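 also: 0% = growth of vehicle-only cultures of the same strain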; conditions: S. cerevisiae rad50 strain growth inhibition, stronger effect = higher value
Summary of the method: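 A DNA repair-deficient yeast mutant serves as the test organism; compound-induced growth inhibition is calculated against vehicle-treated cells.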

[5] = NCI Yeast Anticancer Drug Screen. Data for the mec2-1 strain (AID 157); conditions: S. cerevisiae mec2-1 strain, stronger effect = higher value
Summary of the method: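 Cells of the genetically defined mec2-1 yeast strain are incubated with test compound. Inhibition of growth is calculated against vehicle-treated controls.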

[6] = NCI Yeast Anticancer Drug Screen. Data for the rad14 strain (AID 159);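 also: 0% = growth of vehicle-treated control cultures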; conditions: S. cerevisiae rad14 strain growth inhibition, stronger effect = higher value
Summary of the method: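 Vehicle-treated cultures served as the baseline for growth inhibition of a DNA repair-mutant yeast strain exposed to each compound.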

[7] = NCI Yeast Anticancer Drug Screen. Data for the sgs1 mgt1 strain (AID 161);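 also: 0% = growth of cultures given vehicle only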; conditions: S. cerevisiae sgs1 mgt1 strain, stronger effect = higher value
Summary of the method: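 Read-out: growth inhibition vs vehicle controls. Cells: mutant yeast strain deficient in DNA damage repair.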

[8] = NCI Yeast Anticancer Drug Screen. Data for the CLN2oe strain (AID 163);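 also: 0% = growth of vehicle-only control cultures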; conditions: S. cerevisiae CLN2oe strain, stronger effect = higher value
Summary of the method: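 Strain altered in cell-cycle control, incubated with compound; growth compared to solvent-treated controls.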

[9] = NCI Yeast Anticancer Drug Screen. Data for the bub3 strain (AID 167); conditions: S. cerevisiae bub3 mutant strain, stronger effect = higher value
Summary of the method: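 Inhibition values come from growth of compound-treated mutant yeast normalised to vehicle-treated controls.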

[10] = NCI Yeast Anticancer Drug Screen. Data for the wt2 strain (AID 169);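 also: 0% = growth of vehicle-treated yeast cultures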; conditions: S. cerevisiae wt2 strain growth inhibition, stronger effect = higher value
Summary of the method: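 Steps: yeast strain treated with compound; growth recorded; inhibition calculated relative to cultures given vehicle alone.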

[11] = NCI Yeast Anticancer Drug Screen. Data for the mlh1 strain (AID 171);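 also: 0% = growth of vehicle-treated control cultures of the same strain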; conditions: S. cerevisiae mlh1 strain growth inhibition, stronger effect = higher value
Summary of the method: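 Yeast screen: mutant strain plus compound, growth scored against vehicle control wells.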

[12] = NCI Yeast Anticancer Drug Screen. Data for the sgs1 strain (AID 173);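 also: 0% = growth of vehicle-only control cultures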; conditions: S. cerevisiae sgs1 mutant, stronger effect = higher value
Summary of the method: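 Inhibition of yeast growth served as the measure. The mutant strain was treated with each compound, and growth was normalised to cultures receiving vehicle alone.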

[13] = NCI Yeast Anticancer Drug Screen. Data for the mlh1 rad18 strain (AID 175); conditions: S. cerevisiae mlh1 rad18 strain growth inhibition, stronger effect = higher value
Summary of the method: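 Compound-treated yeast growth, normalised to vehicle controls. Strain bears defined DNA repair mutations.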

[14] = NCI Yeast Anticancer Drug Screen. Data for the rad18 strain (AID 177); conditions: S. cerevisiae rad18 mutant growth inhibition, stronger effect = higher value
Summary of the method: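 Inhibition values reflect reduced yeast growth compared with vehicle-treated controls, using a strain engineered with a DNA damage repair defect.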

[15] = NCI Yeast Anticancer Drug Screen. Data for the mgt1 strain (AID 153); conditions: S. cerevisiae mgt1 mutant growth inhibition, stronger effect = higher value
Summary of the method: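 Read-out: yeast growth inhibition vs vehicle control. Strain mgt1, drawn from a panel altered in DNA damage repair or cell cycle control.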

[16] = NCI Yeast Anticancer Drug Screen. Data for the cln2 rad14 strain (AID 165);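 also: 0% = growth equal to vehicle treated cultures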; conditions: S. cerevisiae cln2 rad14 strain, stronger effect = higher value
Summary of the method: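 The screen exposed genetically defined yeast (cln2 rad14) to test compounds and scored growth inhibition relative to vehicle-treated controls.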

[17] = at 5.0 µM (retest, dose inferred, filed as 0.5)
[18] = at 50.0 µM (retest, dose inferred, filed as 5.0)

Measured: growth inhibition

O=C(NCCCCN1CC2CCCC2C1)C(C1CCCCC1)C1CCCCC1 (stereo not drawn)
inactive: [1]; at 1.2 µM 11% | [1]; at 3.7 µM 12% | [1]; at 11.0 µM 35% | [2]; at 1.2 µM 3% | [2]; at 3.7 µM 6% | [2]; at 11.0 µM 14% | [3]; at 1.2 µM 0% | [3]; at 3.7 µM 1% | [3]; at 11.0 µM 2% | [3]; at 33.0 µM 3% | [3]; at 100.0 µM -3% | [4]; at 1.2 µM 7% | [4]; at 3.7 µM 4% | [4]; [17] 35% | [4]; at 11.0 µM 34% | [4]; at 50.0 µM 67.2% | [5]; at 1.2 µM 13% | [5]; at 3.7 µM 15% | [5]; [17] 17% | [5]; at 11.0 µM 39% | [5]; at 50.0 µM 5.4% | [6]; at 1.2 µM 9% | [6]; at 3.7 µM 12% | [6]; at 11.0 µM 52% | [7]; [17] 23% | [8]; at 1.2 µM 11% | [8]; at 3.7 µM 13% | [8]; at 11.0 µM 32% | [9]; at 1.2 µM 10% | [9]; at 3.7 µM 11% | [9]; at 11.0 µM 42% | [9]; at 50.0 µM 61.5% | [10]; at 1.2 µM 2% | [10]; at 3.7 µM 5% | [10]; at 11.0 µM 25% | [11]; at 1.2 µM 7% | [11]; at 3.7 µM 5% | [11]; at 11.0 µM 25% | [12]; at 1.2 µM 9% | [12]; at 3.7 µM 11% | [12]; at 11.0 µM 34% | [13]; [17] 16% | [14]; at 1.2 µM 16% | [14]; at 3.7 µM 23% | [14]; at 11.0 µM 49%
active: [1]; at 33.0 µM 76% | [1]; at 100.0 µM 98% | [2]; at 33.0 µM 75% | [2]; at 100.0 µM 97% | [4]; at 33.0 µM 85% | [4]; [18] 94% | [4]; at 100.0 µM 79% | [5]; at 33.0 µM 86% | [5]; [18] 93% | [5]; at 100.0 µM 98% | [6]; at 33.0 µM 97% | [6]; at 100.0 µM 99% | [7]; [18] 90% | [7]; at 50.0 µM 76.7% | [8]; at 33.0 µM 87% | [8]; at 100.0 µM 98% | [9]; [17] 94% | [9]; at 33.0 µM 90% | [9]; [18] 99% | [9]; at 100.0 µM 98% | [10]; at 33.0 µM 93% | [10]; at 100.0 µM 98% | [11]; at 33.0 µM 91% | [11]; at 100.0 µM 99% | [12]; at 33.0 µM 94% | [12]; at 100.0 µM 98% | [13]; [18] 96% | [13]; at 50.0 µM 73% | [14]; at 33.0 µM 90% | [14]; at 100.0 µM 98%

CCCN=Cc1cc(Cc2ccc(O)c(C=NCCC)c2)ccc1O
active: [1]; at 1.2 µM 70% | [1]; at 3.7 µM 95% | [1]; at 11.0 µM 98% | [1]; at 33.0 µM 98% | [1]; at 100.0 µM 97% | [2]; at 3.7 µM 97% | [2]; at 11.0 µM 98% | [2]; at 33.0 µM 99% | [2]; at 100.0 µM 99% | [3]; at 3.7 µM 85% | [3]; at 11.0 µM 96% | [3]; at 33.0 µM 98% | [3]; at 100.0 µM 99% | [15]; at 3.7 µM 97% | [15]; at 11.0 µM 99% | [15]; at 33.0 µM 98% | [15]; at 100.0 µM 97% | [4]; at 1.2 µM 70% | [4]; at 3.7 µM 97% | [4]; [17] 93% | [4]; at 11.0 µM 99% | [4]; at 33.0 µM 99% | [4]; [18] 99% | [4]; at 50.0 µM 91% | [4]; at 100.0 µM 98% | [5]; at 1.2 µM 92% | [5]; at 3.7 µM 98% | [5]; [17] 99% | [5]; at 11.0 µM 99% | [5]; at 33.0 µM 98% | [5]; [18] 99% | [5]; at 50.0 µM 91.5% | [5]; at 100.0 µM 98% | [7]; at 50.0 µM 92.2% | [8]; at 1.2 µM 78% | [8]; at 3.7 µM 97% | [8]; at 11.0 µM 98% | [8]; at 33.0 µM 99% | [8]; at 100.0 µM 98% | [16]; at 50.0 µM 91.4% | [9]; at 3.7 µM 95% | [9]; at 11.0 µM 98% | [9]; at 33.0 µM 98% | [9]; at 50.0 µM 90.8% | [9]; at 100.0 µM 97% | [10]; at 3.7 µM 98% | [10]; at 11.0 µM 99% | [10]; at 33.0 µM 99% | [10]; at 100.0 µM 98% | [11]; at 3.7 µM 96% | [11]; at 11.0 µM 98% | [11]; at 33.0 µM 98% | [11]; at 100.0 µM 96% | [12]; at 3.7 µM 89% | [12]; at 11.0 µM 98% | [12]; at 33.0 µM 98% | [12]; at 100.0 µM 97% | [13]; [17] 98% | [13]; [18] 99% | [13]; at 50.0 µM 89.3% | [14]; at 3.7 µM 95% | [14]; at 11.0 µM 98% | [14]; at 33.0 µM 99% | [14]; at 100.0 µM 99%
inactive: [2]; at 1.2 µM 64% | [3]; at 1.2 µM 27% | [15]; at 1.2 µM 45% | [7]; [17] -15% | [7]; [18] -85% | [16]; [17] -41% | [16]; [18] -84% | [9]; at 1.2 µM 64% | [9]; [17] -49% | [9]; [18] -86% | [10]; at 1.2 µM 29% | [11]; at 1.2 µM 60% | [12]; at 1.2 µM 58% | [14]; at 1.2 µM 45%
